Out of some 65,000 compounds screened, about 2,100 (3.2%) showed an effect of 50% or more. The median lay at about -52%. Only a selection was taken, and strong results are over-represented in it overall.

This experiment relates to Plasmodium falciparum. Put plainly: Screen against P. falciparum Asexual Blood Stage (ABS), at 5uM. The class given is functional, Dd2. The following applies: tested at 5 uM.
Consider `Cc1cc(C2CCCN(C(=O)COc3cccc(F)c3)C2)n[nH]1` (stereo not drawn), for which the INHIBITION is -49.4%. With `CC1=C(c2ccc(Cl)cc2)S(=O)(=O)N=C1N1CCc2ccccc21` the figure was -35.6%; with `CCOc1cc(Cl)c(CN2CCC3(CCCNC3=O)C2)cc1OC` (stereo not drawn), -15.1%. With `Cc1ccc(CN(CCN(C)C)Cc2nc3ccccc3[nH]2)s1` the figure was 61.2%; with `CN(C)CCN1C(=O)CCC12CCCN(C(=O)CC1CC1)CC2` (stereo not drawn), -26.4%. In the case of `O=C(c1cccc(-n2cccn2)c1)N1CCCOC(Cn2cccn2)C1` (stereo not drawn), the INHIBITION was -33.9%. In the case of `COc1ccc(CN(C)[C@@H]2COC[C@H]2c2ccc(F)cc2)c(OC)c1` it was 9.39%. Take `Cc1cc(CN(C)C(=O)C(c2ccccc2F)N(C)C)ccn1` (stereo not drawn): the INHIBITION was -25.2%.

Turning to `COc1cccc(Cl)c1-c1cc(CN)ccc1F`, the INHIBITION is reported as 65.3%. Regarding `CN(C)C[C@H]1OC[C@@H]2CCN(S(=O)(=O)c3ccccc3)C[C@@H]21`, the INHIBITION came out at -3.11%. For `CC(C)NC(=O)[C@H]1C[C@@H]2[C@@H](C1)OCCN2Cc1cccs1`, the INHIBITION was -20.5%. With `Clc1ccc(N2CCC(C3CCN(Cc4cccnc4)CC3)C2)nc1` (stereo not drawn) the figure was 12.7%. In the case of `CN1CCN(CCNC(=O)C(OC2CCCC2)c2ccccc2)CC1` (stereo not drawn) it was 39.2%; in that of `c1ncc2c(n1)CN(Cc1nc(-c3ccsc3)no1)CC2`, -41.7%; in that of `Cc1cc(C)nc(NCCC(=O)NCCn2ccnc2C)n1`, -55.9%. In the case of `CC1CCCN1Cc1cccc(C(=O)Nc2ccc3c(c2)CCC3=O)c1` (stereo not drawn) it was 30.1%; in that of `CCCc1ncc(C(=O)N2CCOc3ncccc32)s1`, -13.4%; in that of `Cc1cc(C)n(CC2CCCN2Cc2ncc(C(C)(C)C)o2)n1` (stereo not drawn), -80.1%. Consider `CN(C)CCn1ccnc1C1CCN(c2cc(N)nc(N)n2)CC1`, for which the INHIBITION was -90.3%. In the case of `Cn1ccnc1C(NCc1csc(Br)c1)c1ccccc1` (stereo not drawn) it was 28.4%; in that of `Cc1noc(C)c1CN1CCC2(CC1)CN(c1ccccn1)CCO2`, 30%; in that of `CNC(=O)c1cn[nH]c1C1(C)CCCN(Cc2ccccn2)C1` (stereo not drawn), 61.9%. Consider `O=C(CCC(F)(F)F)N1CCCC(CO)(CC2CC2)C1` (stereo not drawn), for which the INHIBITION was -11.2%. In the case of `CCn1ccnc1CN1CCN(CC(=O)NC2CCOCC2)CC1`, the INHIBITION is recorded as -29%. In the case of `COc1cc2nc(NCc3cc(C)on3)nc(N)c2cc1OC` it was 61.4%; in that of `Cc1cc2c(cc1NC(=O)NC(C)(C)C)OCO2`, -23.5%. In the case of `CS(=O)(=O)NCCCN1CCCC1c1cccc(Br)c1` (stereo not drawn), the INHIBITION is reported as 65.4%. With `CCc1nc(C)sc1CNC1CCN(Cc2ccccc2)C1` (stereo not drawn) the figure was -2.57%; with `Cc1cc(N2CCC(c3ncc[nH]3)CC2)cc(C)n1`, -26.7%; with `Cc1ccc(CN2CC[C@@H]3[C@@H](CO[C@H]3CN(C)C)C2)o1`, -21.4%. With `O=C(c1cnco1)N1CCC(Cc2cccc3ncccc23)CC1` the figure was -2.05%; with `COc1ccc(C2CCCN2C(=O)NCCn2ccnc2)cc1` (stereo not drawn), 59.1%. Regarding `Cc1cnc(NC(C)Cc2cccnc2)nc1N(C)C` (stereo not drawn), the INHIBITION is given as 5.71%.

For `c1nc(N2CCCC2)cnc1C1CCNCC1`, the INHIBITION is on record as -135%. With `Cc1ccc(-c2nccn2-c2ccc(OC3CCN(C)CC3)cc2)o1` the figure was 55.1%; with `Cn1cc(NC(=O)N2CCC2c2ccccc2)ccc1=O` (stereo not drawn), 54.8%; with `CCn1ccnc1CN1CCN(CC(=O)NC(=O)NC2CC2)CC1`, -97.3%. With `CC(C)n1ncc2c1NC(=O)CC21C(=O)Nc2c(Br)cc(Cl)cc21` (stereo not drawn), the INHIBITION is listed as -72.6%.

Consider `Cc1ccc(C)c(OC2CCN(C(=O)CNc3ccccc3Cl)CC2)c1`, for which the INHIBITION is given as -76.6%. Turning to `CCC(=O)N1CCCC1c1ccsc1` (stereo not drawn), the INHIBITION is reported as -72.1%.

In the case of `Cc1csc(CCCNC(C)CC(=O)Nc2cccc(C)c2C)n1` (stereo not drawn), the INHIBITION stood at 50.9%. With `COc1cccc(-c2ncc(CN3C[C@H]4CC[C@@H](C3)N(C)C4=O)s2)c1` the figure was -211%; with `CCc1ccc(CN2Cc3nccn3CC(CN3CCOCC3)C2)o1` (stereo not drawn), -23.9%.

Turning to `c1ccc(CN2CCc3c(COCc4ccncc4)cncc3C2)nc1`, the INHIBITION was -14.6%. With `O=C(CN1CCN(C(=O)c2cccc(-c3ccoc3)c2)CC1)C1CC1`, the INHIBITION was found to be -3.7%. With `O=C(c1cnco1)N1CCC(Cc2ccc3ncccc3c2)CC1` the figure was 67.4%. `CC(C)c1ccc(CN2CCC(CNS(=O)(=O)C3CC3)C2)cc1` (stereo not drawn): the INHIBITION amounted to 59.4%.

For `c1cnc(NC2COC3(CCN(Cc4ccoc4)CC3)C2)nc1` (stereo not drawn), the INHIBITION is on record as -27.7%. In the case of `O=C(NCc1ccco1)[C@H]1CC[C@@H]2[C@@H](CCN2Cc2cccnc2)O1` it was -34.5%; in that of `COc1cc(N2CCCC(CO)(Cc3ccccc3F)C2)ncn1` (stereo not drawn), -43.6%; in that of `Cc1cc(-c2nn(C)c(Cl)c2CN2Cc3ccccc3C(O)C2)no1` (stereo not drawn), 53.8%. With `COc1cccc(Cn2ncnc2CCC(C)N2CCN(C)CC2)c1` (stereo not drawn) the figure was -99.9%; with `CN(C)c1ncc(-c2ccc(C(N)=O)cc2)c(C2CCNC2)n1` (stereo not drawn), -37.9%. With `CC(C)COc1cncc(N2CCCN(c3ncccn3)CC2)n1` the figure was -186%; with `Cc1oc(-c2cc(F)cc(F)c2)nc1CN1C[C@@H](C)NC[C@@H]1C`, 60.1%; with `O=C(CN1CCOc2ccc(Cl)cc21)NCCCn1ccnc1`, -30.7%. With `CC(=O)c1cc(CN2C[C@@H](NS(=O)(=O)N(C)C)[C@H](C(C)C)C2)cs1`, the INHIBITION is on record as 32.8%.

For the compound `Cc1noc(C)c1C(=O)NCC1CCCCN1Cc1ccccc1` (stereo not drawn), the INHIBITION amounted to -3.72%.

For the compound `COc1cccc(CNCc2c(C(C)C)nn(C)c2N(C)C)c1OC`, the INHIBITION is listed as 33.3%. In the case of `CN1CC(c2ccccc2)CC2(CCN(CC(=O)N(C)C)CC2)C1` (stereo not drawn) it was 53.8%; in that of `Fc1cc(Oc2ccc(C(F)(F)F)cn2)cc(F)c1CN1CCCC1`, 24.4%. Take `COc1ccc2cc(CNCc3c(C)nn(C)c3N(C)C)ccc2c1`: the INHIBITION is recorded as 18.6%. With `Cn1ccnc1-c1nc2cc(S(=O)(=O)N3CCCC3)ccc2n1C` the figure was -13.2%. Consider `CN(CCCC1CCCO1)S(=O)(=O)NCc1ccccc1` (stereo not drawn), for which the INHIBITION is given as -55.1%.

As for `Cc1noc(C)c1CN1CC[C@@H](OCC2CC2)[C@@H](Cc2ccccc2)C1`, the INHIBITION is recorded as 26.2%. Take `c1ccc(OCCNCc2cccs2)nc1`: the INHIBITION is recorded as -79.1%. Regarding `Cn1cnc2c1C(COCc1ccccc1)N(Cc1cccnc1)CC2` (stereo not drawn), the INHIBITION was 36.7%.

For the compound `CSCCCNC(=O)C(c1ccccc1C)N(C)C` (stereo not drawn), the INHIBITION was -35.8%.

`COCC1CC2(CCN(C(=O)c3ccco3)CC2)CN1C(C)C` (stereo not drawn): the INHIBITION worked out at 24.5%. Turning to `N#Cc1ccc(F)c(CN2CCCC2Cn2cccn2)c1` (stereo not drawn), the INHIBITION was found to be -15.1%. With `COC[C@@]12CCC[C@@H]1CN(C(=O)CN(C)C)C2` the figure was -1.68%; with `Cc1cccc(COc2ccc(C(C)N)cc2)c1` (stereo not drawn), 8.28%. In the case of `Fc1ccc(CC2CCN(Cc3cscn3)CC2)cc1` it was 50.7%. `COc1ccccc1CNC(=O)COc1c(C)n(C)ccc1=O`: the INHIBITION is on record as -82.3%. With `N#CCCN(CCN1CCOCC1)Cc1ccc(F)c(Br)c1` the figure was 52.6%; with `Cc1cc(C)c(CN2CCCC23Cc2ccccc2CNC3=O)c(C)c1` (stereo not drawn), 8.96%.

On to `CN(Cc1cccnc1)C(CO)c1cccc(Br)c1` (stereo not drawn), for which the INHIBITION was -135%. In the case of `CS(=O)(=O)NCc1cc(=O)n2c(n1)CN(Cc1ccco1)CCC2` it was -15.8%. With `CCC1CN(Cc2c(O)ccc3oc4c(c23)CCCC4)CCO1` (stereo not drawn) the figure was 60%; with `COC(=O)[C@@H]1C[C@H](NC(=O)c2cc(=O)[nH]c3ccc(C)cc23)CN1C`, 5.12%. With `CC1CCN(c2nc3c(cnn3-c3ccccc3)c(=O)[nH]2)CC1` the figure was -6.59%; with `CN(C)[C@H]1CCCCN(Cc2ccccc2Cn2cccn2)C1`, 51%; with `CN(Cc1noc(C(C)(C)C)n1)C1CCCN(c2cccnn2)C1` (stereo not drawn), -18.2%. For the compound `CCCN1C[C@@H]2CC[C@H]1CN(Cc1cccc(-n3cccn3)c1)C2`, the INHIBITION is 46.5%.

Turning to `O=C(c1ccncc1)N1CCOC2(CCCN(c3nncs3)C2)C1` (stereo not drawn), the INHIBITION was -74.2%. With `CCS(=O)(=O)c1ncc(CN(C)C)n1Cc1ccccc1` the figure was -37.3%; with `Cc1ccc(CN2CC[C@@H]3[C@@H](CO[C@H]3CN3CCN(C)CC3)C2)cc1`, -1.6%; with `Cc1ccc(N2CCCC(NCc3nnc(-c4ccco4)o3)C2)nn1` (stereo not drawn), 50.3%.

As to `O=C(Cc1cccs1)Nc1cnn(C2CCOCC2)c1`, the INHIBITION is given as -142%. On to `CN(Cc1ccccc1)CC(O)Cn1cnc2sccc2c1=O` (stereo not drawn), for which the INHIBITION was found to be 62.1%. Turning to `Cc1ccc(C(C(=O)NCCN2CCC(CO)CC2)N(C)C)cc1` (stereo not drawn), the INHIBITION is -9.75%. In the case of `CC(=O)N(C)c1nc(CN2CCCCC2Cn2cncn2)cs1` (stereo not drawn) it was -125%. In the case of `Cc1oc(-c2cccc(F)c2F)nc1CN(C)CCO` it was -82.7%; in that of `CC(C)N1CCc2[nH]nc(C(=O)N3CCOCC3)c2C1`, 55.6%; in that of `COCC(=O)NCc1cc(=O)n2c(n1)CN(C)CCC2`, -101%. With `CCCN(C(=O)c1cnccn1)c1nc2c(s1)CCc1c-2cnn1C` the figure was -28.8%. Regarding `CN(C)S(=O)(=O)N(C)C(c1cccc(F)c1)c1ccccn1` (stereo not drawn), the INHIBITION stood at -27.6%. With `Cn1cc(CN2CCC3(CC2)CCN(Cc2ccccn2)CC3)cn1` the figure was -19.8%; with `CCN1CCc2cc(-c3cncn3CCNC3CCS(=O)(=O)C3)ccc21` (stereo not drawn), 3.68%; with `O=C(CNCC1(O)CCCN(Cc2cccc(F)c2F)C1=O)NC1CC1` (stereo not drawn), -93.9%. With `Cc1cccn2cc(CN3CCCC(c4ccn[nH]4)C3)nc12` (stereo not drawn) the figure was -34%; with `CN(Cc1ccco1)[C@@H]1CN(Cc2cnn(C)c2)[C@@H]2CCCO[C@H]12`, 27.3%. `O=c1cc(CN2CCCCC2c2cccc(F)c2)[nH]c2ncnn12` (stereo not drawn): the INHIBITION is reported as -27.8%.

These data come from ChEMBL document CHEMBL4513216, “Probing the Open Global Health Chemical Diversity Library for Multistage-Active Starting Points for Next-Generation Antimalarials” (ACS Infect Dis, 2020).
